According to PubChem BioAssay (NCATS):
Results filed as inconclusive are left out. Activity calls are given as the source filed them. Calls follow the shape of the dose curve; as a rule, active = well fitted curve in the direction sought with a large enough effect; inconclusive = small, poorly fitted or top-dose-only effect, or another doubt; inactive = no such curve, though single readings can be large; an effect the other way counts as inactive or inconclusive.

Experiments:
[1] = target: Glutathione peroxidase 1 (Homo sapiens) (UniProt P07203); experiment: Primary qHTS Assay for Inhibitors of Recombinant Selenoprotein Glutathione Peroxidase 1 (GPX1) (AID 1845191); also: nearly all actives have a fitted effect of over 65% in size; as to activity, negative = inhibition: % is scaled to controls: 0 for no effect and ±100 for the full control effect
Method in brief: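 NADPH consumption tracked by fluorescence at 340/450 nm between t=0 and t=15 min, room temperature. Final mix: 10 nM GPX1, 100 nM glutathione reductase, 1 mM GSH, 0.5 mM NADPH, 0.5 mM cumene hydroperoxide, 0.01% BSA; 30 min compound–enzyme preincubation.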

[2] = target: Phospholipid hydroperoxide glutathione peroxidase GPX4 (Homo sapiens) (UniProt P36969); experiment: Primary qHTS Assay for Inhibitors of Recombinant Selenoprotein Glutathione Peroxidase 4 (GPX4) (AID 1845192); also: nearly all actives have a fitted effect of over 65% in size; as to activity change, negative = inhibition: series mostly up to about 50 µM; % is scaled to controls: 0 for no effect and ±100 for the full control effect
Method in brief: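 NADPH consumption followed by fluorescence at 340/450 nm, t=0 and after 15 min at room temperature. Reaction started with cumene hydroperoxide (0.5 mM final) after 30 min compound–GPX4 preincubation; final 200 nM GPX4, 100 nM GR, 1 mM GSH, 0.5 mM NADPH.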

[3] = target: Luciferin 4-monooxygenase (Photinus pyralis) (UniProt P08659); experiment: Primary firefly luciferase (FLuc) qHTS assay for identification of artifact compounds. (AID 1845220); also: nearly all actives have a fitted effect of over 60% in size;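 as to activity change, negative = inhibition: series mostly up to about 54 µM; plate controls were DMSO vehicle for no effect and no enzyme for full effect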
Method in brief: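 Compounds sat 15 min at room temperature with 10 uM luciferin and 10 uM ATP (pH 7.6 Tris acetate). Firefly luciferase (10 nM final) was then added, and luminescence was read 5 min later. Data normalized to no-enzyme and DMSO controls were Hill-fitted.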

[4] = Primary fluorescence-based thiol-reactive (MSTI) qHTS assay for identification of artifact compounds. (AID 1845221); also: nearly all actives have a fitted effect of over 65% in size; also: potency is read from the fitted curve at half-maximal effect;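 as to activity change, negative = thiol reactive: series mostly up to about 54 µM; thiol-reactive compounds lower the probe fluorescence signal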
Method in brief: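 qHTS titration of compound; 4 uM MSTI, PBS pH 7.4, 2% DMSO; 1 h RT, dark; fluorescence 525/598 nm; normalized to Acetyl-MSTI and MSTI; 4-parameter Hill fit.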

[5] = system: Nanoluciferase (engineered Oplophorus gracilirostris luciferase); experiment: Primary Nanoluciferase (NLuc) qHTS assay for identification of artifact compounds. (AID 1845222);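 also: series mostly up to about 54 µM; 0% = DMSO and -100% = no enzyme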
Method in brief: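 Luminescence from secreted NLuc (filtered, 1:55-diluted S16 cell medium) read 5 min after Nano-Glo substrate; compounds preincubated 15 min, RT. Hill fits of inhibition normalized to DMSO and no-enzyme.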

[6] = Primary redox qHTS assay for identification of artifact compounds. (AID 1845223);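 also: 0% = DMSO and 100% = reference compound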
Method in brief: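 Redox-cycling detection via DTT (250 uM final) oxidation coupled to Amplex Red (25 uM)/HRP (250 mU/mL) in HBSS. 15 min preincubation plus 30 min after DTT, room temperature. Ex/Em 525/598 nm; 4-parameter Hill fit against DMSO and 10 uM DA3003.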

Chain of Phospholipid hydroperoxide glutathione peroxidase GPX4 (Homo sapiens) (P36969 whole entry, looked up): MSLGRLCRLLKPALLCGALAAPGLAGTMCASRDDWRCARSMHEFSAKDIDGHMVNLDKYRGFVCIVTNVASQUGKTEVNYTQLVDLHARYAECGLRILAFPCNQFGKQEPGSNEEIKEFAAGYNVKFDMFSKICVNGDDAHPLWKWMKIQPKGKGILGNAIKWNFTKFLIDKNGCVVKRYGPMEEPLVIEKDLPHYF
Chain of Glutathione peroxidase 1 (Homo sapiens) (P07203 whole entry, looked up): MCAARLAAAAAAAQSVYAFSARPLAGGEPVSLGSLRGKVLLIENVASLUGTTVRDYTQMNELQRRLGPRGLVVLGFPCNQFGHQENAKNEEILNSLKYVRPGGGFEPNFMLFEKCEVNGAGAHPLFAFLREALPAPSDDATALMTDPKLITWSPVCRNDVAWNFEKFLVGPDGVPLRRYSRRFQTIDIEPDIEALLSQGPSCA

CC(=O)O[C@H]1CC[C@H](C)[C@@]2(C)[C@H](OC(C)=O)c3c(C)coc3C(=O)[C@H]12
inactive: Potency [1] | Potency [2] | Potency [3] | Potency [4] | Potency [5] | Potency [6]

C[C@H](C/C=C/C(C)(C)O)[C@H]1CC[C@@]2(C)[C@@H]3[C@@H](O[C@@H]4O[C@H](CO)[C@@H](O)[C@H](O)[C@H]4O)C=C4C(CC[C@H](O)C4(C)C)[C@]3(C=O)CC[C@]12C (stereo not given in full)
inactive: Potency [1] | Potency [2] | Potency [3] | Potency [4] | Potency [5] | Potency [6]

C=C(C(=O)O)C1CCC2(C)CCCC(C)(O)C2C1 (stereo not given)
inactive: Potency [1] | Potency [2] | Potency [3] | Potency [5] | Potency [6]
active: Potency [4] 21.2 µM

C=CC[C@]12C[C@@H](OC)C(=O)C(OC)=C1O[C@@H](c1cc(OC)c3c(c1)OCO3)[C@@H]2C
inactive: Potency [1] | Potency [2] | Potency [3] | Potency [4] | Potency [5] | Potency [6]

CCC(C)C(=O)OC1CC(O)C23C4OCC5(C(O)CC2C1(C)C(O)O4)C3C(=O)C(O)C1(C)C(O)(c2ccoc2)CC2OC251 (stereo not given)
inactive: Potency [1] | Potency [2] | Potency [3] | Potency [4] | Potency [5] | Potency [6]

O=[N+]([O-])c1cccc2[nH]c(CNc3nc(N4CCOCC4)nc4c3ncn4-c3ccsc3)nc12
active: Potency [4] 10.6 µM
inactive: Potency [1] | Potency [2] | Potency [3] | Potency [5] | Potency [6]

CCC(=O)O[C@H]1C(C)(C)[C@H]([C@@H](O)C(=O)OC)[C@]2(C)C(=O)[C@@]1(O)[C@H]1O[C@]13C1CC(=O)O[C@@H](c4ccoc4)[C@]1(C)CCC32 (stereo not given in full)
inactive: Potency [1] | Potency [2] | Potency [3] | Potency [4] | Potency [5] | Potency [6]

CC1=C(CCC(C)O[C@@H]2O[C@H](CO)[C@@H](O)[C@H](O)[C@H]2O)C(C)(C)CCC1=O (stereo not given in full)
active: Potency [4] 6.56 µM
inactive: Potency [1] | Potency [2] | Potency [3] | Potency [5] | Potency [6]

CC1(C)CC[C@]2(C(=O)O[C@@H]3O[C@H](CO)[C@@H](O)[C@H](O)[C@H]3O)CC[C@]3(C)C(=CCC4[C@@]5(C)CC[C@H](O[C@@H]6O[C@H](C(=O)O)[C@@H](O)[C@H](O)[C@H]6O)C(C)(C)C5CC[C@]43C)C2C1 (stereo not given in full)
inactive: Potency [1] | Potency [2] | activity change, negative = inhibition [3] 0.101% [at 11.6 µM] | activity change, negative = thiol reactive [4] 258% [at 11.5 µM] | activity, negative = inhibition [5] 3.65% [at 11.6 µM] | redox activity (% of DA3003) [6] 15.1% [at 11.5 µM]

Cc1cc(N2CCN([C@@H]3CN[C@H](C(=O)N4CCSC4)C3)CC2)n(-c2ccccc2)n1
inactive: Potency [1] | Potency [2] | Potency [3] | Potency [4] | Potency [5] | Potency [6]

CNC(=O)c1ccccc1Nc1nc(Nc2ccc(N3CCNCC3)cc2)ncc1Cl
active: Potency [4] 3.36 µM
inactive: Potency [1] | Potency [2] | Potency [3] | Potency [5] | Potency [6]

O=C(COc1cccc2c(=O)[nH]ccc12)c1ccccc1
inactive: Potency [1] | Potency [2] | Potency [3] | Potency [4] | Potency [5] | Potency [6]

O=S(=O)(NC1CCC(c2cc(F)ccc2F)(S(=O)(=O)c2ccc(Cl)cc2)CC1)C(F)(F)F (stereo not given)
inactive: Potency [1] | Potency [2] | Potency [3] | Potency [4] | Potency [5] | Potency [6]

COc1ccc(-c2cnc(-c3cccc4c3-c3ccccc3C4=O)o2)cc1
inactive: Potency [1] | Potency [2] | Potency [3] | Potency [4] | Potency [5] | Potency [6]

CC(=O)N[C@H]1[C@H](O[C@H]2CC[C@@]3(C)C(CC[C@]4(C)C3CC=C3C5CC(C)(C)CC[C@]5(C(=O)O)[C@H](O)C[C@]34C)C2(C)C)O[C@H](CO[C@@H]2OC[C@H](O)[C@H](O)[C@H]2O[C@@H]2OC[C@@H](O)[C@H](O)[C@H]2O)[C@@H](O)[C@@H]1O (stereo not given in full)
inactive: Potency [1] | Potency [2] | activity change, negative = inhibition [3] -1.17% [at 11.6 µM] | activity change, negative = thiol reactive [4] 85% [at 11.5 µM] | activity, negative = inhibition [5] 0% [at 11.6 µM] | redox activity (% of DA3003) [6] 8.12% [at 11.5 µM]

COc1cc([C@H]2c3cc(O)c(OC)cc3C[C@@H](CO[C@@H]3O[C@H](CO)[C@@H](O)[C@H](O)[C@H]3O)[C@@H]2CO)ccc1O
active: Potency [4] 8.22 µM
inactive: Potency [1] | Potency [2] | Potency [3] | Potency [5] | Potency [6]

O=C(O)[C@@H]1C[C@H]2C[C@@H](CCc3nn[nH]n3)CC[C@H]2CN1
inactive: Potency [1] | Potency [2] | Potency [3] | Potency [4] | Potency [5] | Potency [6]

CC(C)C(=O)OC[C@H]1O[C@H](O[C@H]2O[C@H](CO)[C@@H](O)[C@H](O)[C@H]2O)[C@H](O)[C@@H](O)[C@@H]1O
inactive: Potency [1] | Potency [2] | Potency [3] | Potency [4] | Potency [5] | Potency [6]

C=C(C)C1CC[C@]2(C(=O)O)CC[C@]3(C(=O)O)[C@H](CCC4[C@@]5(C)CC[C@H](O)C(C)(C)C5CC[C@]43C)C12 (stereo not given in full)
inactive: Potency [1] | Potency [2] | Potency [3] | Potency [4] | Potency [5] | Potency [6]

COc1ccc(-c2nc(-c3ccc(-c4cccc(Cl)c4)o3)[nH]c2-c2ccc(OC)cc2)cc1
active: Potency [4] 4.23 µM
inactive: Potency [1] | Potency [2] | Potency [3] | Potency [5] | Potency [6]
